# TDP1 cell CPT: DT40-hTDP1 cell growth loss with CPT. hit rate 12% among 420,000. Potency, µM (series often up to 46.2 µM), for inactives: at the highest dose activity change, negative = growth inhibition, usual class: inhibitors. chicken DT40 Tdp1-/-;hTDP1 cells + 20 nM CPT, ATP luminescence, 48 h; further: nearly all actives have a fitted effect of over 55% in size
#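 Chicken DT40 Tdp1-/- cells stably complemented with human TDP1 were seeded at 400 cells/well in medium containing 20 nM camptothecin, exposed to pin-transferred compounds, and grown at 37 °C for at least 48 hr. Viability was read as ATP luminescence.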
# VP16 counter: counter-screen for ROR gamma inhibitors: Gal4-VP16 reporter | Drosophila S2 Gal4-VP16 UAS-luciferase, luminescence, 20 h | Potency, µM (doses to about 53.6 µM), inactives show at the highest dose activity, negative = inhibition, usual class: inhibitors | hit rate 3.5% among 310,000;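 further: Gal4-VP16 expression switched on by copper sulfate through the metallothionein promoter; nearly all actives have a fitted effect of over 50% in size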
# TDP1 cell noCPT: qHTS for Inhibitors of human tyrosyl-DNA phosphodiesterase 1 (TDP1): qHTS in cells in absence of CPT. DT40 Tdp1-/- hTDP1 cells, no CPT, ATP luminescence, 48 h. Potency, µM (highest dose often 46.2 µM), without a hit: top-dose activity change, negative = growth inhibition, usual class: inhibitors. hit rate 15% among 420,000. AID 686978, 2013; further: nearly all actives have a fitted effect of over 55% in size
#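 Growth kinetics read by CellTiter-Glo luminescence after ≥48 hr at 37 °C. Cells: DT40 Tdp1-/- stably carrying human TDP1, 400 per well, compound exposure in the absence of CPT (DMSO vehicle).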
# TDP1 inh: TDP1 (human) enzyme inhibition; Q9NUW8; recombinant TDP1, AlphaScreen DNA substrate cleavage; Potency, µM (top dose mostly 130 µM), without a hit: at the highest dose activity change, negative = inhibition, hits mostly inhibitors; hit rate 0.28% among 350,000; AID 485290; further: nearly all actives have a fitted effect of over 40% in size
# Target sequence (Q9NUW8 whole entry, looked up): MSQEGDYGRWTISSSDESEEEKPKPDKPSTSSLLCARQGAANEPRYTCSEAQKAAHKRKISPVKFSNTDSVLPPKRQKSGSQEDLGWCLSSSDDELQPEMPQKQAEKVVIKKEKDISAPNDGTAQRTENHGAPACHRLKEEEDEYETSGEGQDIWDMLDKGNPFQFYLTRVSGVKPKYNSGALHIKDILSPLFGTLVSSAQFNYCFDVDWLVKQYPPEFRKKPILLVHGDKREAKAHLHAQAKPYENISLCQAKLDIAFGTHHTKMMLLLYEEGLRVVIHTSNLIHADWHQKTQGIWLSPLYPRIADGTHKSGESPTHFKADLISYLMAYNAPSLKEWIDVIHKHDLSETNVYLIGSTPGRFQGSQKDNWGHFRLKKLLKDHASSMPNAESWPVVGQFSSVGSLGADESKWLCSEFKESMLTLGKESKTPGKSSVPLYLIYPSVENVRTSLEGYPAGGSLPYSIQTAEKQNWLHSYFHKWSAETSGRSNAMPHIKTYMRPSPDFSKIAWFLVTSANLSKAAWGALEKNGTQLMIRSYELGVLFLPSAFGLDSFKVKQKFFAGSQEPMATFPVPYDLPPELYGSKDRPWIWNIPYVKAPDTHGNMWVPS
#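 AlphaScreen read-out: signal falls as enzyme removes the 3' tyrosine-FITC from a 5'-biotinylated DNA oligo (15 nM, 5 min, RT). Enzyme was E. coli-made recombinant Tdp1 at 1 nM, exposed to compound for 15 min beforehand; beads 10 ug/ml, 10 min.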
# RORg inh: ROR gamma (mouse) transcription inhibition | P51450 | Drosophila S2 Gal4-RORgamma UAS-luciferase reporter, 20 h | Potency, µM (doses to about 53.6 µM), inactives show top-dose activity change, negative = inhibition, most hits filed as inhibitors | hit rate 5.4% among 310,000; further: nearly all actives have a fitted effect of over 60% in size
#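 Compounds are pin-transferred onto Drosophila Schneider cells expressing a copper-inducible Gal4–ROR gamma transactivation domain fusion. After 1 hr, copper sulfate is added to 700 uM final; luciferase is read 20 hr later.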
# The depositor's hits bear a star; ? = inconclusive; . = not tested or not shown; [ ] = remark or other dose. Sampled rows, rich in hits. Any-hit rate of the full collection: about 19%. The call rests on the fitted dose curve; in most records, active means well fitted curve in the direction sought with a large enough effect; inconclusive means small, poorly fitted or top-dose-only effect, or another doubt; inactive means no such curve, though single readings can be large; an effect the other way counts as inactive or inconclusive. On the % scale 0 is the no-effect control and ±100 the full control effect; potency means the concentration at half of the fitted maximal effect.
SMILES,TDP1 cell CPT,VP16 counter,TDP1 cell noCPT,TDP1 inh,RORg inh
O=C(NCC(c1ccco1)N1CCCCC1)c1ccc(COc2ccc(Cl)cc2)cc1 (configuration not stated),21µM*,.,13µM*,.,.
Nn1c(-c2cccc(Br)c2)n[nH]c1=S,-9%,-6%,-7%,11%,-20%
CCc1ccc(NC(=O)Cn2c(=O)n(-c3ccccc3)c(=O)c3ccc(C(=O)NCc4ccc5c(c4)OCO5)cc32)cc1,?,.,?,0%,.
COc1ccc(C2/C=C\CN(Cc3ccco3)CC(=O)N2Cc2ccc(F)cc2)cc1 (configuration not stated),?,3%,?,13%,38%
Cn1ncc(Cl)c1C(=O)NCc1ccc2c(c1)OCO2,?,?,?,2%,10%
O=C(c1cc(-c2cccc(Cl)c2)nc2ccccc12)N1CCN(c2ccccn2)CC1,?,?,?,5%,27%
Cc1ccccc1-c1nnn(CC(=O)NCc2ccc3c(c2)OCO3)n1,-2%,3%,-12%,2%,4%[10 µM]
COc1ccc(Br)cc1CN(C)CC(=O)Nc1c(Cl)cccc1Cl,?,-6%,23µM*,5%,16%
CCOc1ccc(N2C(=O)c3ccc(C(=O)OCc4c(C)noc4C)cc3C2=O)cc1,-25%,-5%,-11%,6%,5%
COc1ccc(C(=O)Nc2ccc(C(=O)NCCc3ccc(OC)c(OC)c3)cc2)cc1,3%,-12%,-5%,.,-34%
O=C(NC1CCN(Cc2ccccc2)CC1)c1cccc(S(=O)(=O)Nc2ccc(Br)cc2)c1,21µM*,.,?,.,.
CN(C)c1ccc(C(=O)OCC(=O)Nc2ccc(N3CCOCC3)cc2)cc1,-2%,17%,-24%,3%,6%
CCC(=O)OCc1cc(=O)n2nc(C3CC3)sc2n1,-18%,.,-23%,5%,.
CNC(=O)CCc1[nH]c2ccccc2c1Sc1ccccc1,-25%,-14%,-28%,3%,-9%
CC(=O)NC(CC(=O)NCCCn1ccc2ccccc21)c1ccccc1 (configuration not stated),-1%,-3%,-19%,0%[0.0935 µM],11%
O=C(NC1CSCC1OC(=O)c1ccccc1)c1ccccc1 (configuration not stated),-1%,-5%,16%,-2%,4%
CCN(CC)S(=O)(=O)c1cccc(-n2c(O)c(C=Nc3ccccc3C(=O)O)c3ccccc3c2=O)c1,4.1µM*,0%,2.1µM*,0%,20%
Cc1cc(Cl)ccc1OCC(=O)NNC(=O)c1ccco1,-6%,-8%,-6%,0%,-4%
CCN1C(=O)/C(=C2/C=CC=CN2C)SC1=S,-6%,1%,-9%,7%,3%
N/C(Cc1cccc2ccccc12)=N\OC(=O)c1ccc2c(c1)OCO2,16µM*,?,21µM*,0%,-16%
Cn1nc(CC(=O)Nc2ccc(N3CCN(C(=O)OC(C)(C)C)CC3)cc2)c2ccccc2c1=O,-20%,2.5µM*,-7%,5%,?
Cc1c(C(=O)Nc2cnccn2)oc2ccccc12,12µM*,-2%,?,7%,?
Cc1cc(/C=N/n2cnnc2)c(C)n1-c1ccc(OCc2ccc(Cl)cc2)cc1,4.6µM*,?,3.3µM*,15%,2.8µM*
CCOc1ccc(S(=O)(=O)N2Cc3ccccc3CC2C(=O)NCCCn2ccnc2)cc1 (configuration not stated),-29%,-3%,?,6%,-18%
Cc1cccc(NNC(N)=S)c1,?,10µM*,?,1%,?
SMILES,TDP1 cell CPT,VP16 counter,TDP1 cell noCPT,TDP1 inh,RORg inh
O=C(NC(=S)Nc1c(Cl)ccc2nsnc12)c1ccco1,8%,?,-15%,-5%,?
CC(C)OC(=O)C(C(=O)C(F)(F)F)c1cc(NS(=O)(=O)c2ccc3ccccc3c2)c2ccccc2c1O (configuration not stated),23µM*,?,21µM*,3%,-4%
Cc1cc(Br)c(Oc2cc(NN3CCCCC3)c([N+](=O)[O-])cc2[N+](=O)[O-])c(Br)c1,-16%,.,17%,.,.
CC(=O)c1cn(-c2ccc(Cl)cc2)c(=O)n(Cc2ccc(F)cc2)c1=O,?,-4%,9.2µM*,0%,0%
COc1ccc(/C=C2\SC(=O)N(CC(=O)Nc3ccc(F)cc3)C2=O)cc1O,?,?,15µM*,3%,-19%
CCS(=O)(=O)N1CCc2cc(C(=O)NCc3ccccc3Cl)ccc21,?,.,?,11%,.
COc1cccc(Cn2c(=O)c(C)nc3cnc(Oc4cccc(Cl)c4)nc32)c1,-33%,4%,23µM*,.,-1%
Cc1cccc(C)c1NC(=O)CN1CCN(C(=O)c2cc(C3CC3)nn2-c2ccccc2)CC1,-25%,.,?,.,.
Cc1ccc(NC(=O)C2CCCN(c3nnc(C)c4c(C)n(-c5ccccc5)nc34)C2)cc1Cl (configuration not stated),12µM*,.,4.1µM*,6%,.
CC(C)c1nnc(NC(=O)c2nc(SCc3ccc(F)cc3)ncc2Cl)s1,-20%,.,-3%,-2%,.
COC(=O)c1cc(O)c(OCc2ccccc2)c(O)c1,-22%,8%,-26%,1%,?
COc1ccccc1N1CCN(C(=O)c2ccc3[nH]c4c(c3c2)CC(C)CC4)CC1 (configuration not stated),16µM*,-3%,?,14%,?
Cc1cccc(C)c1C(O)c1ncc(-c2cccc3ccccc23)[nH]1 (configuration not stated),21µM*,.,16µM*,.,.
CCC1Nc2ncnc(N3CCN(c4ccccc4)CC3)c2N(Cc2ccc(Br)cc2)C1=O (configuration not stated),21µM*,.,?,.,.
COc1ccccc1NCC(O)COc1ccc(C(C)(C)C)cc1 (configuration not stated),15µM*,-14%,16µM*,4%,28%
CCCCc1ccc(NC(=O)COc2ccc(C(=O)Nc3ccccc3OCC)cc2)cc1,?,10µM*,?,3%,?
COc1cc(OC)cc(C(=O)NC2CCSc3ccccc32)c1 (configuration not stated),?,17%,23µM*,4%,?
O=C(/C=C/c1ccc(O)c([N+](=O)[O-])c1)c1ccc2ccccc2c1,18µM*,-8%,23µM*,.,-17%
CN(C)c1ccc(-c2cccc(C3CC=CC4C3C(=O)N(Cc3ccccc3)C4c3ccc(C(F)(F)F)cc3)c2)cc1 (configuration not stated),12µM*,-9%,23µM*,18%,1%
COc1ccc(C(=O)NCC(=O)OCc2ccc(F)cc2Cl)cc1OC,-1%,0%,?,2%,38%
Cc1ccccc1CC(=O)NC1CCCCCC1,-11%,2%,4%,.,17%
CCOc1ccc(C(=O)NC(=S)Nc2ccccc2N2CCOCC2)cc1Br,?,4.5µM*,16µM*,-3%,3.2µM*

# Screening data as filed in PubChem.
